Results taken from PubChem BioAssay (Tox21).
Records with an inconclusive call do not appear. Activity calls are given as the source filed them. Unless noted, calls come from the whole dose curve; as a rule, active = well fitted curve in the direction sought with a large enough effect in the repeat runs; inconclusive = weak or mixed curves; inactive = no such curve, though single readings can be large; an effect the other way counts as inactive or inconclusive.

Assays:
[1] = qHTS assay to identify small molecule agonists of the hypoxia (HIF-1) signaling pathway - cell viability counter screen (AID 1224844; calls by dose curve; note: nearly all actives have a fitted effect of over 50% in size)
Method in brief: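 Same wells as the HIF-1 reporter screen; ME-180 cells carrying HRE-bla, 17 hr treatment at 37C; CellTiter-Glo luminescence read after 30 min at room temperature.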

[2] = qHTS assay to identify small molecule agonists of H2AX (AID 1224845; active = well fitted activation curve with a large enough effect in the signal ratio in the repeat runs, not every such curve was filed as active; the % refers to the signal ratio)
Method in brief: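 Wild-type CHO-K1 cells plated overnight, then exposed 3 hr at 37C to compounds at 15 concentrations (0.76% DMSO). Lysed, then HTRF anti-pH2AX(S139)-cryptate/anti-H2AX-d2 detection after 24 hr at room temperature; emissions 665 and 620 nm.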

[3] = qHTS assay to identify small molecule agonists of the hypoxia (HIF-1) signaling pathway (AID 1224846; active = well fitted activation curve with a large enough effect in the signal ratio in the repeat runs, not every such curve was filed as active; the % refers to the signal ratio)
Method in brief: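 In ME-180 cells bearing an HRE-bla construct, 17 h treatment with DMSO-dissolved compounds at 37C was followed by CCF4-AM loading to quantify reporter induction.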

[4] = qHTS assay to identify small molecule agonists of H2AX - cell viability counter screen (AID 1224847; calls by dose curve; note: top concentration of the series differs between compounds; nearly all actives have a fitted effect of over 30% in size)
Method in brief: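 Read-out: CellTiter-Glo luminescence, 30 min RT. Cells: wild-type CHO-K1, 1000/well, 10% FBS, plated overnight at 37C. Treatment: 15 concentrations, 3 hr, 37C, 0.76% DMSO.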

[5] = qHTS assay to identify small molecule antagonists of the estrogen related receptor (ERR) signaling pathway from Tox21 library (AID 1224848); note: nearly all actives have a fitted effect of over 50% in size
Method in brief: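 First, 2,000 ERR cells per well were plated and held 6 h at 37 C/5% CO2. Next, compounds in DMSO were pinned in and left 18 h at 37 C. Finally, ONE-Glo was added and luminescence read after 30 min at room temperature.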

[6] = qHTS assay to identify small molecule agonists of the estrogen related receptor (ERR) signaling pathway from Tox21 library (AID 1224849; calls by dose curve; note: nearly all actives have a fitted effect of over 15% in size)
Method in brief: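 Reporter cells (ERR, NTP source) treated with Tox21 10K compounds 18 h, 37 C. Readout: ONE-Glo luminescence, 30 min RT.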

[7] = qHTS RealTime-Glo MT Cell Viability Assay in HepG2 cells - 24 hour (AID 1224867); note: nearly all actives have a fitted effect of over 50% in size
Method in brief: (§1)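 Luminescence read-out: viable HepG2 cells reduce a prosubstrate to a NanoLuc substrate, giving a signal proportional to live cell number. Reads taken at 0, 8, 16, 24, 32 and 40 h of compound exposure at 37 C.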

[8] = qHTS RealTime-Glo MT Cell Viability Assay in HEK293 cells - 32 hour (AID 1224868); note: top concentration of the series differs between compounds; nearly all actives have a fitted effect of over 50% in size
Method in brief: (§2)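 Nonlytic real-time viability readout: viable cells convert prosubstrate to NanoLuc substrate, giving luminescence proportional to live cell number. HEK293, 600 cells/well, compound added after 5 h, continuous culture at 37 C.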

[9] = A CellTox Green Cytotoxicity Assay to monitor cytotoxicity in HEK293 cells - 0 hour (AID 1224869); note: nearly all actives have a fitted effect of over 50% in size
Method in brief: (§3)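 Homogeneous no-lysis format: HEK293 cell suspension mixed with CellTox Green reagent, seeded, incubated 5 h at 37 C/5% CO2, then dosed by pintool with compound in DMSO.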

[10] = qHTS RealTime-Glo MT Cell Viability Assay in HepG2 cells - 40 hour (AID 1224870); note: nearly all actives have a fitted effect of over 50% in size
Method in brief: (§4)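 HepG2 cells mixed with RealTime-Glo MT reagents (NanoLuc plus cell-permeant prosubstrate) were seeded at 600 cells/well, incubated 5 h at 37 C/5% CO2, then pinned with compounds in DMSO; nonlytic luminescence tracked viability during 40 h treatment.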

[11] = A CellTox Green Cytotoxicity Assay to monitor cytotoxicity in HEK293 cells - 40 hour (AID 1224871); note: nearly all actives have a fitted effect of over 45% in size
Method in brief: as §3

[12] = qHTS RealTime-Glo MT Cell Viability Assay in HEK293 cells - 16 hour (AID 1224872)
Method in brief: as §2

[13] = qHTS RealTime-Glo MT Cell Viability Assay in HepG2 cells - 8 hour (AID 1224873); note: nearly all actives have a fitted effect of over 55% in size
Method in brief: as §4

[14] = qHTS RealTime-Glo MT Cell Viability Assay in HEK293 cells - 40 hour (AID 1224874); conditions: RealTime-Glo luminescence; max response: hits give low values; note: nearly all actives have a fitted effect of over 50% in size
Method in brief: (§5)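 Measured as luminescence from the same continuously cultured HEK293 wells at successive time points (0, 8, 16, 24, 32, 40 h) after compound addition. Reagent present from seeding; dosing at 5 h; incubation 37 C.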

[15] = A CellTox Green Cytotoxicity Assay to monitor cytotoxicity in HEK293 cells - 24 hour (AID 1224875); note: series mostly up to about 77 µM; nearly all actives have a fitted effect of over 45% in size
Method in brief: as §3

[16] = A CellTox Green Cytotoxicity Assay to monitor cytotoxicity in HepG2 cells - 16 hour (AID 1224876); note: nearly all actives have a fitted effect of over 45% in size
Method in brief: (§6)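 Fluorescent DNA-binding dye, 600 HepG2 cells/well, 5 h preincubation then compound in DMSO; same plates read at 0–40 h, 37 C.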

[17] = qHTS RealTime-Glo MT Cell Viability Assay in HepG2 cells - 32 hour (AID 1224877); note: nearly all actives have a fitted effect of over 55% in size
Method in brief: as §1

[18] = A CellTox Green Cytotoxicity Assay to monitor cytotoxicity in HepG2 cells - 24 hour (AID 1224878); note: nearly all actives have a fitted effect of over 45% in size
Method in brief: as §6

[19] = A CellTox Green Cytotoxicity Assay to monitor cytotoxicity in HepG2 cells - 40 hour (AID 1224879); note: nearly all actives have a fitted effect of over 40% in size
Method in brief: as §6

[20] = qHTS RealTime-Glo MT Cell Viability Assay in HEK293 cells - 0 hour (AID 1224880)
Method in brief: as §5
% is set by controls: 0 for no effect and ±100 for the full control effect.

CCOC(=O)CCC(=O)OCC
inactive: Potency [1] | Potency [2] | outcome [3] | outcome [4] | Potency [5] | outcome [6] | outcome [7] | Potency [8] | outcome [9] | Potency [10] | Potency [11] | Potency [12] | outcome [13] | max response [14] 3.67% | outcome [15] | outcome [16] | Potency [17] | outcome [18] | Potency [19]

Cc1nc(C2CCCCC2)c(-c2ccc(S(N)(=O)=O)c(F)c2)o1
inactive: Potency [1] | Potency [2] | outcome [3] | outcome [4] | Potency [5] | outcome [6] | outcome [7] | outcome [9] | Potency [11] | outcome [15] | outcome [16] | Potency [17] | outcome [18] | Potency [19] | Potency [20]

O=Cc1cccc(Br)c1
inactive: Potency [1] | Potency [2] | outcome [3] | outcome [4] | Potency [5] | outcome [6] | outcome [7] | Potency [8] | outcome [9] | Potency [11] | outcome [13] | max response [14] 4.64% | outcome [15] | outcome [16] | Potency [17] | outcome [18] | Potency [19]

O=C(CO)[C@@H](O)[C@H](O)[C@@H](O)CO
inactive: Potency [1] | Potency [2] | outcome [3] | outcome [4] | Potency [5] | outcome [6] | outcome [7] | Potency [8] | outcome [9] | Potency [10] | Potency [11] | Potency [12] | outcome [13] | max response [14] 5.66% | outcome [15] | Potency [17] | Potency [20]

O=C1NC(=O)C2CC=CCC12 (centres undefined)
inactive: Potency [1] | Potency [2] | outcome [3] | outcome [4] | Potency [5] | outcome [6] | outcome [7] | Potency [8] | outcome [9] | Potency [11] | outcome [13] | max response [14] 11.2% | outcome [15] | outcome [16] | Potency [17] | outcome [18] | Potency [19] | Potency [20]

CO[C@@]1(NC(=O)CSC[C@@H](N)C(=O)O)C(=O)N2C(C(=O)O)=C(CSc3nnnn3C)CS[C@@H]21
inactive: Potency [1] | Potency [2] | outcome [3] | outcome [4] | Potency [5] | outcome [6] | outcome [7] | Potency [8] | outcome [9] | Potency [10] | Potency [11] | Potency [12] | outcome [13] | max response [14] -2.75% | outcome [15] | Potency [17] | outcome [18] | Potency [19]

CC(=O)Oc1cccc(C)c1
inactive: Potency [1] | Potency [2] | outcome [3] | outcome [4] | Potency [5] | outcome [6] | outcome [7] | Potency [8] | outcome [9] | Potency [11] | Potency [12] | outcome [13] | max response [14] 2.59% | outcome [15] | outcome [16] | Potency [17] | outcome [18] | Potency [19] | Potency [20]

CCCCCCCCCC[N+](C)(C)[O-]
inactive: Potency [1] | Potency [2] | outcome [3] | outcome [4] | Potency [5] | outcome [6] | Potency [8] | outcome [9] | Potency [10] | Potency [11] | Potency [12] | outcome [13] | max response [14] -6.97% | outcome [15] | Potency [17] | Potency [20]
